Assay [1] concerns the target Fibroblast growth factor receptor 4 (Homo sapiens) (UniProt P22455). As to conditions: at 1 µM.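 Note: reported figure is the averaged percent inhibition of FGFR4, from the GSK PKIS kinase screening panel.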
Assay [2] deals with Tyrosine-protein kinase Fgr (Homo sapiens) (UniProt P09769). The conditions noted are these: at 0.1 µM.
Assay [3] shares this target. The conditions noted are these: at 1 µM.
Assay [4] deals with Vascular endothelial growth factor receptor 1 (Homo sapiens) (UniProt P17948). The conditions noted are these: at 0.1 µM.
For assay [5] the target is unchanged. The conditions noted are these: at 1 µM.
The target of assay [6] is Receptor-type tyrosine-protein kinase FLT3 (Homo sapiens) (UniProt P36888). The conditions noted are these: at 0.1 µM.
For assay [7] the target is unchanged. As to conditions: at 1 µM.
Assay [8] concerns the target Non-receptor tyrosine-protein kinase TYK2 (Homo sapiens) (UniProt P29597). The conditions noted are these: at 1 µM.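 Note: values are mean percent inhibition of TYK2 kinase.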
In assay [9] the target is T1, Tyrosine-protein kinase receptor TYRO3 (Homo sapiens) (UniProt Q06418).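 Note: reported percentages are averaged inhibition values of TYRO3 kinase activity.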
T1 sequence (whole entry): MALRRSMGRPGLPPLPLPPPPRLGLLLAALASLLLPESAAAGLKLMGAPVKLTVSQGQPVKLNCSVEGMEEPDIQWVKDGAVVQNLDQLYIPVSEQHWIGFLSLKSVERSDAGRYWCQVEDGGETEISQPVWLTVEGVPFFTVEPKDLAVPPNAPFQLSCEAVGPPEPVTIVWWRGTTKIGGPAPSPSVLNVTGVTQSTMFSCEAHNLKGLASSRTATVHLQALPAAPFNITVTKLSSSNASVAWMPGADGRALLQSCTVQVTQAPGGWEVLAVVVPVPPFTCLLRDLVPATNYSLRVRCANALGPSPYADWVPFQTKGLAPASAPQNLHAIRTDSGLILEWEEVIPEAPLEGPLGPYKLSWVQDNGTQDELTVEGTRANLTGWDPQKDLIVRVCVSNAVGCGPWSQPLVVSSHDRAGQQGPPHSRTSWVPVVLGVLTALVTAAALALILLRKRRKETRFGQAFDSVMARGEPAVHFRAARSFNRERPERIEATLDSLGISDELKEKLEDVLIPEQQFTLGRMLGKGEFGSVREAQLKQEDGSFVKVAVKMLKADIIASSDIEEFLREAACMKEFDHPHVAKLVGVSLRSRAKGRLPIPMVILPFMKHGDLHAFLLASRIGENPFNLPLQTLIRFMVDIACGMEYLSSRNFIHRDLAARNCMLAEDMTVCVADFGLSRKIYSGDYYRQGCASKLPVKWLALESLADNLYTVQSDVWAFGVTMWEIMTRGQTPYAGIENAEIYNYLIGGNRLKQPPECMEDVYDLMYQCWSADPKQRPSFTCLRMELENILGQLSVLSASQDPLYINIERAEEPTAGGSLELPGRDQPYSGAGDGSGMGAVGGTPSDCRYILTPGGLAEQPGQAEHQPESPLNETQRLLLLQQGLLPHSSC
The conditions noted are these: at 0.1 µM.

Assay [10] deals with T2, Receptor-type tyrosine-protein kinase FLT3 (Homo sapiens), P36888 [D835Y].
T2 sequence (whole entry): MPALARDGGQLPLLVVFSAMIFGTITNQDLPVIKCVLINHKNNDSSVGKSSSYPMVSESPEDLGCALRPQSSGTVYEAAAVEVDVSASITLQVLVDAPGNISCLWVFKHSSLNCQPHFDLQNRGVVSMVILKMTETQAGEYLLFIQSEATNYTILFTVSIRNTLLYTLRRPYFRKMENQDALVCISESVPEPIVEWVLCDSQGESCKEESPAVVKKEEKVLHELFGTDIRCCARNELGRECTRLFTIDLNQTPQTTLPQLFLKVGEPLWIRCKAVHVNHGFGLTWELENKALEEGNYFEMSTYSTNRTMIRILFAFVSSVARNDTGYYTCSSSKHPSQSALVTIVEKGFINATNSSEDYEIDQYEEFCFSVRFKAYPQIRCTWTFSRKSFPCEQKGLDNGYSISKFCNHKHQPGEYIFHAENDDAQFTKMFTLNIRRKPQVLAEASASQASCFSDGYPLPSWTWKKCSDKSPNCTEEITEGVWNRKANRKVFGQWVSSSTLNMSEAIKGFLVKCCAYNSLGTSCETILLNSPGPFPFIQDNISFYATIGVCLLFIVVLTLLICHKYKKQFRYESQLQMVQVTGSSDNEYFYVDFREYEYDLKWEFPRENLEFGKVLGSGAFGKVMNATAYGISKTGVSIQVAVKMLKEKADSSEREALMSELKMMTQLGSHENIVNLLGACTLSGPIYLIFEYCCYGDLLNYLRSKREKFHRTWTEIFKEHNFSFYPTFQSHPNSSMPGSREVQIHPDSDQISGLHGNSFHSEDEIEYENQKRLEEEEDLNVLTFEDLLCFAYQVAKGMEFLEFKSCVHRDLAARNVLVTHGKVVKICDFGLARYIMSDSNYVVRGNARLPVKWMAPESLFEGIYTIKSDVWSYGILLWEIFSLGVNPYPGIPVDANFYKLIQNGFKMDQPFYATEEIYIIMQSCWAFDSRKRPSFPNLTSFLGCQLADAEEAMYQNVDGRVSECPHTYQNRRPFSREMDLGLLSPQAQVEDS
As to conditions: at 0.1 µM.

Non-receptor tyrosine-protein kinase TYK2 (Homo sapiens), sequence (P29597 whole entry): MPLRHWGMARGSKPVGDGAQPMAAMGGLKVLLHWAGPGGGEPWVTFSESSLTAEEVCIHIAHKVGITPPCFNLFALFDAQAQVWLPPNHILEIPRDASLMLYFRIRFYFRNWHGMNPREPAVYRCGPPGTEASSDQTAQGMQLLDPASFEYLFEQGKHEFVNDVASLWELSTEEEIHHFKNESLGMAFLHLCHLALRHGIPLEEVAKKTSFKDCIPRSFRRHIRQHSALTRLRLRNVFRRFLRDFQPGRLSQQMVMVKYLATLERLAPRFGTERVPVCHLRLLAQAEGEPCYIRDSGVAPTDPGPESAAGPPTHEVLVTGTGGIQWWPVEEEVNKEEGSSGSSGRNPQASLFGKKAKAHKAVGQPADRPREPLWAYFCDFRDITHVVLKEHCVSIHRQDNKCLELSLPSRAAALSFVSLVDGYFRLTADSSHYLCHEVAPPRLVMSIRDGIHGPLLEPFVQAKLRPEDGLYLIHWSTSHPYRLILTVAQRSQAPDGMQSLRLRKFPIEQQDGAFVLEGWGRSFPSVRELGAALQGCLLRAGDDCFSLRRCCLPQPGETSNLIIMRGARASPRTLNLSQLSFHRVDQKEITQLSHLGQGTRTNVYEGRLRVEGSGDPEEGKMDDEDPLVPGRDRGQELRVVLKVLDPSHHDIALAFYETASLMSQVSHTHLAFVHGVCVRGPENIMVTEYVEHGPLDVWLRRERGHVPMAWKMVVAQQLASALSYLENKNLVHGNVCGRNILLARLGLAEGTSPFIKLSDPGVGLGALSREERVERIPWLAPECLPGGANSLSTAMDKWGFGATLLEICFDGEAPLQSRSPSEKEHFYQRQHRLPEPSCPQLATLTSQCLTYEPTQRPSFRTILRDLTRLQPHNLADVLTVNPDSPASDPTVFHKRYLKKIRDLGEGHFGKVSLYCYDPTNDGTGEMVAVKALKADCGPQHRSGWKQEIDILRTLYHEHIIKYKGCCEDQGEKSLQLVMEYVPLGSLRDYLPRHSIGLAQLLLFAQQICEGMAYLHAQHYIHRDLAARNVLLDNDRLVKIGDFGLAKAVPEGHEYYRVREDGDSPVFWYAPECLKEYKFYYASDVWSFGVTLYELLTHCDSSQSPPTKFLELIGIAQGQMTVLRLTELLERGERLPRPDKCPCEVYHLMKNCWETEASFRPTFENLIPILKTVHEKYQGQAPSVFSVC
Fibroblast growth factor receptor 4 (Homo sapiens), sequence (P22455 22-802 limits assumed): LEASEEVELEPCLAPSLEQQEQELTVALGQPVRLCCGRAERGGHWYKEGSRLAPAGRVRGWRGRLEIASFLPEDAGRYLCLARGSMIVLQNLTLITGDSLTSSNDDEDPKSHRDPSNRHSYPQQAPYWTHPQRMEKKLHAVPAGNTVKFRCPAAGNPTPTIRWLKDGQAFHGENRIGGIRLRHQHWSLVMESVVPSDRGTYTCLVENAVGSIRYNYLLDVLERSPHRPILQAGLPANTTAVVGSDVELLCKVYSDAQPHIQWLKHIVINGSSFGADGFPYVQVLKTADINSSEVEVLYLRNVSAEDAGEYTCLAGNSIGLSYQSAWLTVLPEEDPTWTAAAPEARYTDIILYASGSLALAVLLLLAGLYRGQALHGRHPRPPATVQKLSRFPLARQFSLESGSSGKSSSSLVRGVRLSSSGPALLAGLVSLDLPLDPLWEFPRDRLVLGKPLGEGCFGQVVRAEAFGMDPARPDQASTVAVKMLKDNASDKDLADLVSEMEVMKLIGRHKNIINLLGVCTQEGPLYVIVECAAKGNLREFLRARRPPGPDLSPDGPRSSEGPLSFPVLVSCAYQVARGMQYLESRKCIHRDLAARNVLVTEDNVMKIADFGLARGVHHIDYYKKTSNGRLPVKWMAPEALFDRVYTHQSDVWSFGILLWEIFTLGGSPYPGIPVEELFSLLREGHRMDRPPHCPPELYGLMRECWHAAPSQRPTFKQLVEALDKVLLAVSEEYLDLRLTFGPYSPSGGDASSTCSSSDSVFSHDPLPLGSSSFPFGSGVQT
Vascular endothelial growth factor receptor 1 (Homo sapiens), sequence (P17948 whole entry): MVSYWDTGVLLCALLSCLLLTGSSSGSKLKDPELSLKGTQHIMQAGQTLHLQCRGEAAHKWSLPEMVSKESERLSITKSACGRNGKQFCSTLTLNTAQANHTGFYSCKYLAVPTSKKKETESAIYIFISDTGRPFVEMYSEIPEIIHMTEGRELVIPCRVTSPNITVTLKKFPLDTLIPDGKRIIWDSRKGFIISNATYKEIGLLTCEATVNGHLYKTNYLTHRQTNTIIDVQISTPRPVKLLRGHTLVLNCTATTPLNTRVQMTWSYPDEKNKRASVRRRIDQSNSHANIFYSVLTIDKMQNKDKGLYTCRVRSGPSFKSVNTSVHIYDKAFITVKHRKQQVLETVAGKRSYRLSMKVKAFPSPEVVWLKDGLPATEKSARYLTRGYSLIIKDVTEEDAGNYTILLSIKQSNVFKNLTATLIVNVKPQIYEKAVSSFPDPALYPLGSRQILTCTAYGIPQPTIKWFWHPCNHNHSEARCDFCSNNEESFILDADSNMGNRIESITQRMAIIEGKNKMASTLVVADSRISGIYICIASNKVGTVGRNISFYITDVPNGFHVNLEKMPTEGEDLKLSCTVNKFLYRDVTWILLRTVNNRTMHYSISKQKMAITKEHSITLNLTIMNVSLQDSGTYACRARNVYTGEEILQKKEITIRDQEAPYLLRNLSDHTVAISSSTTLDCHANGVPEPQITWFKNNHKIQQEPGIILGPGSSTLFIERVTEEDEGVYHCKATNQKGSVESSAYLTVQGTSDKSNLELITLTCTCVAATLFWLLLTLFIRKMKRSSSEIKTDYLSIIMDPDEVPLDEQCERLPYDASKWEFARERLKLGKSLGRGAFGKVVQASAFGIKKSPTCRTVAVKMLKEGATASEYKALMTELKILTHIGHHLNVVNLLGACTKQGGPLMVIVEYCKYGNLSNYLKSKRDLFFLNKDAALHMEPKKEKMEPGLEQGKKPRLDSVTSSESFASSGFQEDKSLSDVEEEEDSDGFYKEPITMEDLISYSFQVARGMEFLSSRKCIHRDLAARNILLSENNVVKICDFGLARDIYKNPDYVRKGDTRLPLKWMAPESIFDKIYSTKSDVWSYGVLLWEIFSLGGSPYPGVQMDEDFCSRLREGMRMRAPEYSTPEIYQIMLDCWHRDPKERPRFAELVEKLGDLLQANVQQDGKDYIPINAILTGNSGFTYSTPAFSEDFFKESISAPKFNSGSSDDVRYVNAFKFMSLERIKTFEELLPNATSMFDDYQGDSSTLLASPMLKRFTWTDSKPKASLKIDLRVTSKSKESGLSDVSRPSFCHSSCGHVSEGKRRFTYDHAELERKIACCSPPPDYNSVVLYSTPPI
Tyrosine-protein kinase Fgr (Homo sapiens), sequence (P09769 2-529 limits assumed): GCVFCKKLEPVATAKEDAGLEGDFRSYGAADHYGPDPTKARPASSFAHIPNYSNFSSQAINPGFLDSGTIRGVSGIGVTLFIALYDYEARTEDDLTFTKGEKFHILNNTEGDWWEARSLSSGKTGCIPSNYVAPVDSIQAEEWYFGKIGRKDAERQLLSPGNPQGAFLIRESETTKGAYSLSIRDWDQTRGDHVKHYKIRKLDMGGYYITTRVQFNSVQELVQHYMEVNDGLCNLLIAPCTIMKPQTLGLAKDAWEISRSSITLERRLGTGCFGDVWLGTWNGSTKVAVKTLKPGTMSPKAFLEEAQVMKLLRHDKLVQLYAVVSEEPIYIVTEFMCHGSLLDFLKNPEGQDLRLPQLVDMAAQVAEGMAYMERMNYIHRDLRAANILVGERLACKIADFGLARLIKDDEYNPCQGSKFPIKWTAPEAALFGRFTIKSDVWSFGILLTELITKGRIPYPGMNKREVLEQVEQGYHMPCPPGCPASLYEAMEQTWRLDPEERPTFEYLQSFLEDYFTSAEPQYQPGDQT

As for `COC(=O)Nc1nc2ccc(Sc3ccc(NC(=O)Nc4cc(C(F)(F)F)ccc4F)cc3)cc2[nH]1`, the inhibition was -0.24% in assay [1]; 1.66% in assay [2]; 3.71% in [3]; 4.5% in assay [4]; 37.7% in [5]; 4.87% in assay [6]. Moreover, the inhibition was 32.6% in assay [7], 0.01% in assay [8] and 1.03% in assay [9].

In the case of `COc1cc2ncn(-c3cc(OCc4ccccc4C(F)(F)F)c(C(C)=O)s3)c2cc1OC`, the inhibition amounted to 0.4% in [1]; 3.6% in assay [2]; 6.26% in assay [3]; 1.7% in assay [4]; 1.67% in [5]; 1.77% in assay [6]. Moreover, the inhibition in [7] is 5.32%; in assay [10] it was 1.44%; in assay [8] it was -0.07%; in [9] it was 1.52%.

With `C/C(Nc1ccc(S(N)(=O)=O)cc1)=C1/C(=O)Nc2ccccc21`, the inhibition in assay [1] stood at 3.59%; in assay [2], 0.92%; in [3], 11.4%; in assay [4] it was 10.8%; in assay [5], 23.6%; in assay [6], 13.9%. Moreover, the inhibition is 62.9% in assay [7], 7.17% in [10], 6.88% in [8] and 1.52% in assay [9].

On to `COc1cc(C)c(N(C)C(=O)CN(C)C)cc1Nc1nc(Nc2cccc(F)c2C(N)=O)c2cc[nH]c2n1`, for which the inhibition is -2.22% in [1]; 0.53% in assay [2]; 2% in [3]; -0.09% in assay [4]; 1.09% in assay [5]; 1.42% in [6]. The inhibition was 2.03% in assay [7], 0.68% in assay [10], -1.64% in [8] and 1.86% in assay [9].

As for `CCC(=O)Nc1ccc(C)c(-c2ccc(C(=O)NCC3CC3)cc2)c1`, the inhibition was 1% in assay [1]; 1.7% in assay [2]; 4.31% in assay [3]; 0.67% in [4]; 4.22% in [5]; 3.07% in assay [6]. Also, the inhibition was 3.74% in assay [7], -0.87% in [8] and 2.6% in assay [9].

For the molecule `NS(=O)(=O)c1ccc(N/N=C2\C(=O)Nc3ccc(-c4cnco4)cc32)cc1`, the inhibition is -2.44% in assay [1]; 3.25% in assay [2]; 12.9% in [3]; -0.89% in assay [4]; 7.48% in assay [5]; 5.93% in assay [6]. In addition, the inhibition in assay [7] was 38.3%; in assay [10], 22.6%; in assay [8], 9.13%; in assay [9], 2.48%.

As to `CN(C)CCCNc1nccc(-c2c(-c3ccc(F)cc3)nn3cc(C(F)(F)F)ccc23)n1`, the inhibition is -0.45% in [1]; 1.41% in assay [2]; 9.12% in assay [3]; 0.51% in [4]; 1.19% in assay [5]; 0.5% in assay [6]. The inhibition in assay [7] is 4.18%; in [10], -2.41%; in [8], -0.14%; in assay [9] it was 1.1%.

With `COc1ccc2ncn(-c3cc(O[C@H](C)c4ccccc4Cl)c(C(N)=O)s3)c2c1`, the inhibition in assay [1] is -2.23%; in [2], 2.3%; in [3] it was 3.06%; in assay [4], 0.27%; in assay [5], 3.7%; in assay [6] it was -1.31%. In addition, the inhibition was 4.52% in assay [7], 2.46% in assay [10], -5.78% in assay [8] and 3.88% in [9].

As for `NC(=O)c1cc(-c2ccncc2)cc(-c2ccccc2)c1N`, the inhibition in [1] was 1.49%; in assay [2] it was 6.05%; in assay [3], 27%; in assay [4], 1.74%; in [5], 5.65%; in [6], -1.2%. The inhibition in [7] is 4.55%; in [10], -0.35%; in [8], -2.55%; in [9], 2.62%.

In the case of `Fc1ccc(-c2c(-c3ccncc3)nc3n2CCS3)cc1`, the inhibition in [1] came to 0.11%; in assay [2], 2.37%; in [3] it was 2.64%; in assay [4] it was 0.25%; in [5] it was 1.28%; in assay [6] it was 0.81%. The inhibition was 1.71% in assay [7], -1.87% in assay [10], 0.83% in [8] and 1.94% in [9].

Take `O=C(Nc1n[nH]c2nc(-c3ccc(O)cc3)c(Br)cc12)C1CC1`: the inhibition in assay [1] is 3.05%; in assay [2], 7.15%; in assay [3], 21.3%; in assay [4], 2.34%; in assay [5], 17.7%; in [6], 5.54%. In addition, the inhibition is 25.7% in [7], 4.14% in [10], 17.6% in [8] and 10.4% in assay [9].

Turning to `CCN(CC)Cc1ccc(Nc2nccc(-c3cnn4ncccc34)n2)cc1`, the inhibition in assay [1] was -3.39%; in assay [2], 2.7%; in assay [3], 11.3%; in assay [4], 3.62%; in [5], 16.2%; in assay [6] it was 7.95%. In addition, the inhibition in [7] is 47.7%; in assay [10], -3.04%; in assay [8] it was 11.6%; in [9], 4.07%.

Take `COc1cc2ncn(-c3cc(OCCc4ccccc4)c(C(N)=O)s3)c2cc1OC`: the inhibition in [1] is 2%; in assay [2], -0.62%; in [3], 7.7%; in assay [4] it was 1.49%; in assay [5], 4.71%; in assay [6], 0.81%. The inhibition in assay [7] is 7.46%; in assay [10], 0.74%; in [8] it was -2.99%; in assay [9], 0.78%.

Regarding `CCc1cccc(CC)c1/C=C/c1cncc(C(=O)NC)c1`, the inhibition turned out to be 0.35% in assay [1]; 3.25% in [2]; 11.7% in [3]; 4.96% in assay [4]; 2.13% in assay [5]; 2.07% in assay [6]. Besides, the inhibition was 4.49% in [7], 2.46% in assay [10], -3.91% in assay [8] and 1.2% in assay [9].

Take `Fc1ccc(-c2ncn(CCCN3CCOCC3)c2-c2ccncc2)cc1`: the inhibition is 0.42% in assay [1]; -2.23% in assay [2]; 3.21% in [3]; -2.17% in assay [4]; 0.42% in assay [5]; 0.43% in [6]. For the same molecule, the inhibition in [7] was 1.49%; in [10] it was -3.55%; in [8], -0.81%; in [9], -0.71%.

(Values after ChEMBL document CHEMBL1961873, “Compounds: GSK PKIS; Assays: Nanosyn kinase panel” (2012).)
